From PubChem BioAssay (NCI)
Several values for one entry are separate records, joined by “and”; a condition that tells them apart may be missing. Equal values may be shown once. The panel holds about 83,000 compounds, 20% with a hit somewhere; the sample as a whole holds those more often.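 Single-dose data. Exposure time 48 hours. Values below 10 considered active.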 Activity calls are given as the source filed them.

Tested on: UO-31 renal
Test: NCI-60 one-dose screen, 48 h (100 = growth as untreated, 0 = no growth, -100 = all killed)
Details: 10 µM
Experimental: Growth inhibition of the UO-31 human tumor cell line is measured as a screen for anti-cancer activity. Cells are grown in 96 well plates and exposed to the test compound for 48 hours. Compounds are tested at a single concentration, which is 10^-5 M for most compounds. The reported endpoint is percent growth (GI% or GIPRCNT), where numbers from 0 - 100% represent growth inhibition, and numbers from -100% - 0 represent cell death. For example, a value of 40 represents 60% growth inhibition. A value of 0 means no net growth occurred over the course of the experiment. A value of -40 indicates 40% of cells at the beginning of the experiment died by the end of the experiment. A value of -100 means all cells are dead at the end of the experiment.
NCI-60 Human Tumor Cell Lines Screen was performed using the standard one-dose NCI protocol, which is described in more detail at https://dtp.cancer.gov/discovery_development/nci-60/default.htm.
Compounds with GIPRCNT values below 10 were considered active. Activity score was based on GIPRCNT using the following formula: […]
Score is 0 for GIPRCNT values of 100 or above, 50 for GIPRCNT values of 0, and 100 for GIPRCNT values of -100.

Compound | growth
CS/C(=C\c1ccc(C(=O)c2ccc(C)cc2)n1C)S(C)=O (stereo not given) | 92.2% (inactive)
O=c1ccn2c(n1)OC1CC2OC1COC(c1ccccc1)(c1ccccc1)c1ccccc1 (stereo not given) | 97% (inactive)

Same assay, conditions: 10 µM unless noted

Compound | growth
O=COCCCc1ccccc1 | 93.2% (inactive)
CCOP(C)(=O)/C(Cc1ccc(OC)c(OC)c1)=N\O (stereo not given) | 91.2% (inactive)
CCCCNC(=O)c1ccccc1C | 94.4% (inactive)
COCCNC(C)=O | 98.2% (inactive)
CC1OS(=O)OC1C (stereo not given) | 96.1% (inactive)
CC(=O)/C(N=Nc1ccc(S(=O)(=O)c2ccc(N=N/C(C(C)=O)=C(/C)O)cc2)cc1)=C(\C)O | 83.5% (inactive)
COC(=O)c1cc(C(=O)OC)cc([N+](=O)[O-])c1 | 83.6% (inactive)
O=C(/C=C/C=C/c1ccc2c(c1)OCO2)N1CCCCC1 | 88.8% (inactive) and 74.4% (inactive)
Cc1cc(Cl)nc(Nc2ccccc2)n1 | 102% (inactive)
CCCCCCCCCCCCCCCCC(=O)O | 85.7% (inactive)
COc1ccc2nccc(Cl)c2c1 | 91.5% (inactive)
CC(C)(C)OC(=O)c1ccc(NCc2cc(O)ccc2O)cc1 | -95.1% (active)
CN(C)C(=N)N=C(N)N | 91.5% (inactive) and 106% (inactive)
OC(CC(c1ccccc1)c1cccc2ccccc12)(c1ccccc1)c1ccccc1 (stereo not given) | 70.2% (inactive) and 57.4% (inactive)
Clc1ccc2sc(-c3ccccc3)nc2c1 | 77.6% (inactive)
CC(=O)Oc1cc(C)c(OC(C)=O)c(C)c1C | 88.2% (inactive)
Nc1nc(N)c2cc(S(=O)(=O)c3ccccc3)ccc2n1 | 35.3% (inactive) and 61.5% (inactive)
COc1ccc2oc3cc(NCCN(C)C)ccc3c(=O)c2c1 | 82.9% (inactive) and 67.4% (inactive)

Compound | growth
CC(CN(C)C)CN1c2ccccc2Sc2ccccc21 (stereo not given) | 51.7% (inactive) and 77.9% (inactive) and 71.7% (inactive)
COc1ccc(/C=N/NC(N)=S)cc1 | 76.4% (inactive)
CC1=CC(=O)c2cccc(NC3=NCCO3)c21 | 86.5% (inactive)
O=C(O)Cc1cc(=O)[nH]n(-c2ccccc2)c1=O | 101% (inactive)
O=C1CCC(=O)N1CC1CC2CCC1C2 (stereo not given) | 101% (inactive) and 95.5% (inactive)
COc1cc(Cl)ccc1C | 67.1% (inactive)
O=c1[nH]c(=S)[nH]n1C(=S)n1[nH]c(=S)[nH]c1=O | 80.5% (inactive)
CN(C)C(=S)N(C)C | 98.4% (inactive)
Nc1nc(-c2ccccn2)cc(-c2cc(-c3ccccn3)nc(N)n2)n1 | 91.1% (inactive)
O=C(O)c1ccc2c3ccc(C(=O)O)c4c(C(=O)O)ccc(c5ccc(C(=O)O)c1c25)c43 | 85.8% (inactive)
O=C1C=CC(n2cc(F)c(=O)[nH]c2=O)O1 (stereo not given) | 63.4% (inactive)
COc1ccc(COC=O)cc1 | 92.5% (inactive)
CCOC(=O)c1ccc(N2C(=O)C(Cl)(c3ccccc3)C2c2ccco2)cc1 (stereo not given) | 70.8% (inactive)
CCc1ccc(OC(=O)CCl)cc1 | 88.6% (inactive)
OCCSc1ccc(Cl)cc1 | 95.9% (inactive) and 85.7% (inactive)
COC(=O)c1ccccc1Cl | 93.8% (inactive)
NC1=NC(c2ccccc2)N=C(Nc2ccccc2)N1 (stereo not given) | 105% (inactive) and 89.7% (inactive)
O=C1C(=O)c2ccccc2C(O)=C1CC=C(Cl)Cl | 55% (inactive) and 47.8% (inactive)

Same assay, conditions: 100 µM

Compound | growth
CS/C(=C\c1ccc(C(=O)c2ccc(C)cc2)n1C)S(C)=O (stereo not given) | 57.8% (inactive)
O=c1ccn2c(n1)OC1CC2OC1COC(c1ccccc1)(c1ccccc1)c1ccccc1 (stereo not given) | 89.9% (inactive)
